# Screening results as filed in PubChem.
# Shown are actives, neighbours in structure and some others; about 7.5% of the full set was active somewhere.
# Rab9 promoter act: qHTS Assay for Rab9 Promoter Activators. Huh7 Rab9 promoter-luciferase reporter, luminescence, 24 h. Potency, µM (top dose mostly 9.22 µM), hits mostly activators. hit rate 2.8% among 320,000. AID 485297, 2010; note: nearly all actives have a fitted effect of over 60% in size
#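 Quantitative HTS format; Huh7 Rab9-luciferase reporter cells (1500/well) receive compound 2 h post-plating, incubate 24 h at 37 °C, then get luciferase reagent for 10 min before luminescence reading.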
# NPC1 promoter act: qHTS Assay for NPC1 Promoter Activators; Potency, µM (top dose mostly 9.22 µM), usual class: activators; Huh7 NPC1 promoter luciferase reporter, 24 h; AID 485313, 2010; hit rate 2.4% among 320,000; note: nearly all actives have a fitted effect of over 60% in size
#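 Luminescence read-out of NPC1 promoter-driven luciferase in stably transfected Huh7 cells; compounds delivered in DMSO and left 24 h at 37C, 5% CO2, qHTS titration format.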
# ELG1 genotox: qHTS screen for small molecules that induce genotoxicity in human embryonic kidney (HEK293T) cells expressing luciferase-tagged ELG1; hit rate 1.3% among 330,000; HEK293T ELG1-luciferase reporter, luminescence, 16 h; Potency, µM (top dose mostly 46 µM), usual class: activators; note: nearly all actives have a fitted effect of over 60% in size
#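 Step 1: seed 2,000 HEK293T ELG1-luciferase cells per well. Step 2: add compound or DMSO, incubate 16 hr at 37 °C. Step 3: ONE-Glo, 30 min at room temperature, read luminescence.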
# SMN2 splice up: qHTS Assay for Enhancers of SMN2 Splice Variant Expression. HEK293 SMN2-luciferase splicing reporter, luminescence, 30-36 h. Potency, µM (highest dose often 46.1 µM), actives largely listed as activators. hit rate 2.8% among 210,000; note: nearly all actives have a fitted effect of over 55% in size
#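 HEK293 cells carry an SMN2 […]–luciferase reporter in which exon 7 inclusion puts luciferase in frame. Cells were plated 10-12 h before compound addition, then incubated 30-36 h at 37C. ONE-Glo luminescence was read; sodium butyrate at 4.5 mM final served as control.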
# KinaseGlo FLuc: Counterscreen for Luciferase (Kinase-Glo TM) Inhibition. Potency, µM (highest dose often 38.3 µM), hits mostly inhibitors. hit rate 0.28% among 200,000. Kinase-Glo luciferase, ATP luminescence, 8 min. AID 1379, 2008. Luciferin 4-monooxygenase (Photuris pensylvanica), Q27757; note: nearly all actives have a fitted effect of over 60% in size
#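 Light output from Kinase-Glo luciferase with luciferin and 10 uM ATP in 50 mM imidazole pH 7.2, KCl, MgCl2, Tween 20, BSA; compound pin-delivered, 8-min ambient incubation, then luminescence read.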
# FLuc counter: qHTS profiling assay for firefly luciferase inhibitor/activator using purifed enzyme and Km concentrations of substrates (counterscreen for miR-21 project) | hit rate 6.9% among 360,000 | Potency, µM (highest dose often 57.5 µM), most hits filed as inhibitors | purified FLuc, Km substrates, luminescence inhibition; note: nearly all actives have a fitted effect of over 55% in size
# Target sequence (P08659 whole entry, looked up): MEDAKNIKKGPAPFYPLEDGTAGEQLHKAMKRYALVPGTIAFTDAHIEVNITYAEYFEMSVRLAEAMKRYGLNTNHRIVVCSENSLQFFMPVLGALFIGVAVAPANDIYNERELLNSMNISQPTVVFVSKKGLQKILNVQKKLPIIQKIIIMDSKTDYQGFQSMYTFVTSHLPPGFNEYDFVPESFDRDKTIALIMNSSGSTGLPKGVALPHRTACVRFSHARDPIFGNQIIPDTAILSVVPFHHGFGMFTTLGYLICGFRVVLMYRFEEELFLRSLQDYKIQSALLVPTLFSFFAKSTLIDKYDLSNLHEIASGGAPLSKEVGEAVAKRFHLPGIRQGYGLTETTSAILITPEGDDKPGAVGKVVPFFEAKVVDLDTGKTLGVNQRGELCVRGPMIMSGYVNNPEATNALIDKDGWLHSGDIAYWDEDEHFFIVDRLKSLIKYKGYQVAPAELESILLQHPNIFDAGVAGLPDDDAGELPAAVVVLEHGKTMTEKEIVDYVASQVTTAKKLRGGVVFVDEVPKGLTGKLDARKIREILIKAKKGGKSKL
#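 Purified P. pyralis luciferase, 10 nM final, with Km-level 10 uM D-luciferin and 10 uM ATP in 50 mM Tris acetate pH 7.5, 10 mM Mg acetate, 0.01% Tween-20, 0.05% BSA; 6-point qHTS titration about 60 µM downward; luminescence read.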
# A number is an active result; - = inactive; ? = inconclusive; . = not tested or not shown; ! = not confirmed by another sample; [ ] = dose if it differs, or a comment. Calls come from the whole dose curve; as a rule, active = well fitted curve in the direction sought with a large enough effect; inconclusive = small, poorly fitted or top-dose-only effect, or another doubt; inactive = no such curve, though single readings can be large; an effect the other way counts as inactive or inconclusive.
SMILES,Rab9 promoter act,NPC1 promoter act,ELG1 genotox,SMN2 splice up,KinaseGlo FLuc,FLuc counter
Cc1ccc(/C=C/C(=O)c2nc3ccccc3[nH]2)cc1,-,-,-,?,-,0.757µM
CCN(CC)CCCC(C)NC(=O)c1ccc(Cc2nc3ccccc3[nH]2)cc1 (stereo not given),.,.,.,.,-,.
CCOc1ccc(N=Cc2ccc3ccccc3c2)cc1,-,-,-,.,.,0.757µM
Cc1cccc(N2C(=O)CCSC23C(=O)N(Cc2ccc(F)cc2)c2ccccc23)c1 (stereo not given),.,.,.,.,.,-
Cc1ccc(Nc2ncnc3sc(C)c(C)c23)cc1,-,-,?,?,-,21µM
O=C(Nc1ccncc1)c1cc2ccccc2cc1O,1.4µM,2µM,?,.,.,1.7µM
CCCCNC(=O)Nc1ccc(C2SCCS2)cc1,?,?,?,.,.,15.1µM
COc1ccc(-c2nc3sc(CCNC(=O)c4ccco4)c(C)n3n2)cc1,.,.,.,.,.,21.3µM
Cc1ccccc1NC(=S)NNC(=O)c1ccncc1,-,-,-,-,-,-
O=C(COC(=O)/C=C/c1ccc2c(c1)OCO2)NCc1ccccc1,-,-,-,.,.,-
Cc1ccc(C(=O)O)cc1NC(=S)NC(=O)c1ccc(-c2ccc(Cl)cc2)o1,-,-,-,.,.,?
C/C(=N\Nc1ccc(Cl)c(C(=O)O)c1)c1cc2ccccc2o1,?,-,?,-,-,26.9µM
CN(CC(=O)Nc1ccc(F)cc1)C(=O)c1ccc2ccccc2n1,-,-,-,.,.,-
Nc1nc(CSc2ncccn2)nc(Nc2ccccc2)n1,4µM,4.5µM,?,14µM,-,24µM
OCCSCc1ccccc1,.,.,.,-[9.22 µM],-[7.66 µM],.
O=C(NC1CC(=O)N(c2cccc(F)c2)C1)C1CC1 (stereo not given),.,.,.,.,.,-
COc1cc(OC)cc(-c2nnc(SCC(=O)Nc3cccc(C(=O)O)c3)s2)c1,-,-,-,-,-,15µM
O=C(Nc1ccccc1C(=O)N/N=C/c1ccco1)c1ccc(Cl)cc1,-,-,-,-,13µM,2.1µM
COc1ccc(/C=N/Nc2nc(Nc3ccccc3)nc(N3CCCC3)n2)cc1,-,-,-,-,-,-
Cc1nn2cc(-c3cccc(Cl)c3)cnc2c1Br,-,-,?,?,-,?
CCOc1ccc(C(=O)c2cn(CC(=O)Nc3ccc(F)cc3)c3cc4c(cc3c2=O)OCO4)cc1,.,.,.,-,.,-
C/C(=N/NC(=O)c1cc2ccccc2cc1O)C1C(=O)c2ccccc2C1=O,?,-,?,?,-,16.9µM
O=C(N/N=C/c1c[nH]c2ccccc12)c1cccc(O)c1,-,-,-,.,.,11µM
Nc1cccc(-c2nc3ccccc3s2)c1,4µM,3.2µM,3.7µM,-,-,1.2µM
N#CC1=C(N)Oc2cc3c(cc2C1c1ccc(Cl)cc1)OCO3 (stereo not given),-,-,-,25µM,-,-
SMILES,Rab9 promoter act,NPC1 promoter act,ELG1 genotox,SMN2 splice up,KinaseGlo FLuc,FLuc counter
CC(=O)c1sc(NC(=O)COc2ccc(Cl)cc2C)nc1C,-,-,-,.,.,?
CN1N=C2c3ccccc3CCC2C1c1ccc(Cl)cc1 (stereo not given),?,?,?,.,.,10.7µM
Cc1ccc2oc(=O)n(CC(=O)OCCC(C)C)c2c1,-,-,-,.,.,?
CC(C)[C@@H]1[C@H]2CC[C@H](C2)[C@H]1N,.,.,.,.,-,.
CCCn1c(CNc2ccc(Br)cc2)nc2ccccc21,-,-,-,-,-,16.9µM
COc1ccc(/C=N/Nc2ncc(Br)cn2)c(OC)c1,?,-,7.3µM,22µM,-,2.7µM
COCCn1c(N)c(N(Cc2ccccc2)C(=O)c2ccc(-c3ccc(Cl)cc3)o2)c(=O)[nH]c1=O,-,-,-,.,.,-
O=C(Nc1ccccc1)Nc1cc(Cl)cc(Cl)c1,?,-,-,-,-,27µM
CN(CC(=O)Nc1ccccc1Br)C(=O)CN1CCN(Cc2cccc(Cl)c2)CC1,.,.,-,.,.,.
CS(=O)(=O)Nc1cccc(-c2nc(N3CCNCC3)c3ccccc3n2)c1,.,.,.,-,-,.
Cc1ccnc(NC(=O)CNC(=O)c2ccc3ccccc3c2)c1,-,-,21µM,.,.,?
c1cncc(CNc2nc(-c3cccnc3)nc3ccccc23)c1,-,-,-,.,.,-
O=C(c1ccco1)N1CCN(C(=O)c2ccc(-c3ccc(Cl)cc3)o2)CC1,-,-,-,.,.,16.9µM
CCC(=O)c1ccc(O)cc1,-,-,-,-,-,-
O=C(NC1=NCCS1)c1ccc(Cl)cc1,2µM,1.58µM,10.3µM,.,.,10.7µM
CC(C)c1ccc(OC(=O)c2cc(-c3ccc(Cl)cc3)on2)cc1,.,.,.,.,.,-
Cc1cc(C)cc(NC(=O)CSc2nnnn2-c2cccnc2)c1,-,-,-,.,.,-
CCN1C(=NCc2cc(OC)c(OC)c(OC)c2)N[C@@H](c2cccc(F)c2)C(C(=O)OC)=C1C,-,-,.,.,.,-
O=C(N/N=C/c1ccccn1)c1sc2ccccc2c1Cl,-,-,?,.,.,9.5µM
Cc1ccco1,.,.,.,-,.,.
C=CCN=Cc1sc2ccc(OCC)cc2c1O,2.82µM,3.16µM,?,.,.,8.49µM
CCOC(=O)c1c(C)c(C(=O)NCCOC)c(C)n1CC,-,-,-,-,-,-
O=C(NC1CCCCC1)C(=S)N1CCCC1,-,-,-,-,-,-
Cc1ccc2nc(-c3ccco3)c(Nc3ccc4c(c3)OCCO4)n2c1,.,.,.,-,.,10.7µM
COc1ccc(NS(=O)(=O)c2ccc3c(c2)CCN3C(=O)CCC(=O)O)cc1OC,-,-,-,.,.,-
SMILES,Rab9 promoter act,NPC1 promoter act,ELG1 genotox,SMN2 splice up,KinaseGlo FLuc,FLuc counter
O=c1oc2ccccc2cc1-c1nc(-c2ccccc2)no1,1.1µM,0.45µM,?,11µM,-,0.54µM
CC(=O)NC(=S)Nc1ccc(NC(=O)COc2ccc(Cl)cc2Cl)cc1,-,-,-,-,-,-
N#Cc1ccccc1NC(=O)CN1C(=O)NC(Cc2c[nH]c3ccccc23)C1=O (stereo not given),-,-,-,.,.,9.5µM
Cc1c(/C=N/n2cnnc2)c2ccccc2n1C,-,-,-,-,-,-
O=C1c2ccccc2S(=O)(=O)N1Cc1ccccc1[N+](=O)[O-],-,-,-,.,.,-
Cc1csc2nc(CNC(=O)c3ccco3)cn12,?,?,18µM,20µM,-,17µM
